Laboratory results from PubChem BioAssay (EPA / NIEHS).
Several values for one entry are separate records, joined by “and”; a condition that tells them apart may be missing. Equal values may be shown once. Inconclusive results are not listed. Activity calls are given as the source filed them. How the source made its calls: active means hit-call score of the fitted dose curve at least 0.9, where 1 is the maximum; inconclusive means response in the unintended direction; inactive means score below 0.9.

Tests used:
[1] = target: D(1A) dopamine receptor (Homo sapiens) (UniProt P21728); experiment: NVS_GPCR_hDRD1: NovaScreen (NVS) G Protein-Coupled Receptor Assay for human Dopamine Receptor D1 (DRD1) (AID 2283269)
How it was run: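 Cell-free competition with radioligand, filter-trapped and scintillation-counted 1 h post-dose, using HEK293-derived human D1 preparation. Duplicate single-point testing at 25 uM first, then concentration series for actives; DMSO served as baseline, loss-of-signal scored.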

[2] = target: human Leukotriene B4 Receptor 1 (LTB4-BLT1), LTB4R (gene 1241) (UniProt Q15722); experiment: NVS_GPCR_hLTB4_BLT1: NovaScreen (NVS) G Protein-Coupled Receptor Assay for human Leukotriene B4 Receptor 1 (LTB4-BLT1) (AID 2283271)
How it was run: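 Radioligand displacement binding on receptor extracted from human neutrophils, cell-free, 1 h after dosing; filter-based scintillation counting. Primary screen in duplicate at 25 uM, actives retested in concentration-response up to 50 uM; loss of signal versus DMSO.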

[3] = target: human Histamine 1 Receptor (H1), HRH1 (gene 3269) (UniProt P35367); experiment: NVS_GPCR_hH1: NovaScreen (NVS) G Protein-Coupled Receptor Assay for human Histamine 1 Receptor (H1) (AID 2283268)
Protocol: NVS_GPCR_hH1 is a biochemical, single-readout assay that uses extracted gene-proteins in a cell-free assay. Measurements were taken 1 hour after chemical dosing in a 96-well plate.NVS_GPCR_hH1 is one of one assay component(s) measured or calculated from the NVS_GPCR_hH1 assay. It is designed to make measurements of radioligand binding, a form of binding reporter, as detected with scintillation counting signals by Filter-based radiodetection technology.Data from the assay component NVS_GPCR_hH1 was analyzed into 1 assay endpoint. This assay endpoint, NVS_GPCR_hH1, was analyzed in the positive analysis fitting direction relative to DMSO as the negative control and baseline of activity. Using a type of binding reporter, loss-of-signal activity can be used to understand changes in the binding as they relate to the gene HRH1. Furthermore, this assay endpoint can be referred to as a primary readout, because the performed assay has only produced 1 assay endpoint. To generalize the intended target to other relatable targets, this assay endpoint is annotated to the gpcr intended target family, where the subfamily is rhodopsin-like receptor.
Binding assays used specific radioligands (tritiated, iodinated) with non-radioactive competitive displacement ligands in agonist or antagonist protocols (as indicated) and various reference compounds and inhibitors to titrate specific binding to receptors and transporters. Most enzyme assays (CYPs, kinases, phosphatases, proteases, HDACs) used recombinant protein and specific substrates (fluorescence mostly, some colorimetric and radioactive) and inhibitors, followed by a biochemical separation of substrate and product. All assays for the biochemical HTS were initially run in duplicate at a single concentration (10 uM for CYP450 assays and 25 uM for all others). […] Each assay was run with positive and negative controls, and concurrent controls on every plate. The follow-up (secondary) screen tested active chemical-pairs in concentration series, as well as a few additional assays not tested in the primary screen, some selected negative inactives, and several cases re-run in the concentration series for confirmatory purposes.

[4] = target: Muscarinic acetylcholine receptor M3 (Homo sapiens) (UniProt P20309); experiment: NVS_GPCR_hM3: NovaScreen (NVS) G Protein-Coupled Receptor Assay for human Muscarinic, M3 Receptor (AID 2283272)
Protocol: (§1) NVS_GPCR_hM3 is a biochemical, single-readout assay that uses extracted gene-proteins from CHO in a cell-free assay. Measurements were taken 1 hour after chemical dosing in a 96-well plate.NVS_GPCR_hM3 is one of one assay component(s) measured or calculated from the NVS_GPCR_hM3 assay. It is designed to make measurements of radioligand binding, a form of binding reporter, as detected with scintillation counting signals by Filter-based radiodetection technology.Data from the assay component NVS_GPCR_hM3 was analyzed into 1 assay endpoint. This assay endpoint, NVS_GPCR_hM3, was analyzed in the positive analysis fitting direction relative to DMSO as the negative control and baseline of activity. […] Furthermore, this assay endpoint can be referred to as a primary readout, because the performed assay has only produced 1 assay endpoint. […]
(§2) Binding assays used specific radioligands (tritiated, iodinated) with non-radioactive competitive displacement ligands in agonist or antagonist protocols (as indicated) and various reference compounds and inhibitors to titrate specific binding to receptors and transporters. Most enzyme assays (CYPs, kinases, phosphatases, proteases, HDACs) used recombinant protein and specific substrates (fluorescence mostly, some colorimetric and radioactive) and inhibitors, followed by a biochemical separation of substrate and product. […]

[5] = target: Type-1 angiotensin II receptor (Homo sapiens) (UniProt P30556); experiment: NVS_GPCR_hAT1: NovaScreen (NVS) G Protein-Coupled Receptor Assay for human Angiotensin II receptor type 1 (AT1) (AID 2283263)
How it was run: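 Membranes from KAN-TS cells; radioligand competitive displacement, 3 h, filtration and scintillation counting. Single-point duplicate screen at 25 uM, then concentration-response up to 50 uM for hits; loss of signal fitted versus DMSO.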

[6] = target: human Endothelin Receptor Type B (ETB), EDNRB (gene 1910) (UniProt P24530); experiment: NVS_GPCR_hETB: NovaScreen (NVS) G Protein-Coupled Receptor Assay for human Endothelin Receptor Type B (ETB) (AID 2283267)
How it was run: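 Human astrocytoma cell membranes; radioligand competitive binding read by filter scintillation counting 4 hours after dosing. Single-concentration duplicate screen at 25 uM, then singleton concentration-response up to 50 uM; loss of signal versus DMSO.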

[7] = target: human Dopamine Receptor D4.4 (DRD4.4), DRD4 (gene 1815) (UniProt P21917); experiment: NVS_GPCR_hDRD4.4: NovaScreen (NVS) G Protein-Coupled Receptor Assay for human Dopamine Receptor D4.4 (DRD4.4) (AID 2283264)
How it was run: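 Radioligand displacement on human DRD4.4 from CHO-derived membranes, 1 hour incubation, bound counts read by filtration and scintillation. Primary screen in duplicate at 25 uM; actives followed up in concentration series.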

[8] = target: human Dopamine Receptor D2 (DRD2), DRD2 (gene 1813) (UniProt P14416); experiment: NVS_GPCR_hDRD2s: NovaScreen (NVS) G Protein-Coupled Receptor Assay for human Dopamine Receptor D2 (DRD2) (AID 2283266)
How it was run: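 Radioligand displacement used human DRD2 membranes extracted from CHO cells and was read by filter-based scintillation counting after 1.5 hours. Primary screening was in duplicate at 25 uM. Loss of signal versus DMSO was fitted, with concentration series in follow-up.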

[9] = target: human Endothelin Receptor Type A (ETA), EDNRA (gene 1909) (UniProt P25101); experiment: NVS_GPCR_hETA: NovaScreen (NVS) G Protein-Coupled Receptor Assay for human Endothelin Receptor Type A (ETA) (AID 2283265)
Protocol: as §1, with “NVS_GPCR_hETA” for “NVS_GPCR_hM3”, “Human neuroblastoma cells (SH-SY5Y)” for “CHO”, “3 hours” for “1 hour”, “plate.NVS_GPCR_hETA” for “plate.NVS_GPCR_hM3”, “NVS_GPCR_hETA,” for “NVS_GPCR_hM3,”
as §2

[10] = target: Muscarinic acetylcholine receptor M1 (Homo sapiens) (UniProt P11229); experiment: NVS_GPCR_hM1: NovaScreen (NVS) G Protein-Coupled Receptor Assay for human Muscarinic, M1 Receptor (AID 2283270)
How it was run: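 Cell-free radioligand displacement using membrane protein extracted from CHO cells, read by filter-based scintillation counting 1 h after dosing. Loss of bound signal fitted versus DMSO; primary screen single concentration 25 uM in duplicate, actives followed by concentration series.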

Chain of human Histamine 1 Receptor (H1), HRH1 (gene 3269) (P35367 whole entry, looked up): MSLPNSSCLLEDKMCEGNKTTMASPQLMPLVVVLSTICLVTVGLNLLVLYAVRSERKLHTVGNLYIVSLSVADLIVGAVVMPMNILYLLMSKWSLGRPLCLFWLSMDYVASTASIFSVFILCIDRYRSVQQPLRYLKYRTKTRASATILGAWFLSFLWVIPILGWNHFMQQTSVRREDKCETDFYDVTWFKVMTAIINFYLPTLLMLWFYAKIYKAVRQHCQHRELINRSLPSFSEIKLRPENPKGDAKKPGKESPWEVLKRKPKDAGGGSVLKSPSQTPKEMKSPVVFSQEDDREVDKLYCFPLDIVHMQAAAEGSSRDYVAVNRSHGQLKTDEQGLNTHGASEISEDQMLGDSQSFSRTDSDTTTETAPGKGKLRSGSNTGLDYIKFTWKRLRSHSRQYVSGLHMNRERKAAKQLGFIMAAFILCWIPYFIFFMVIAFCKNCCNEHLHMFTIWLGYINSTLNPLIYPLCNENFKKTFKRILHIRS
Chain of Type-1 angiotensin II receptor (Homo sapiens) (P30556 whole entry, looked up): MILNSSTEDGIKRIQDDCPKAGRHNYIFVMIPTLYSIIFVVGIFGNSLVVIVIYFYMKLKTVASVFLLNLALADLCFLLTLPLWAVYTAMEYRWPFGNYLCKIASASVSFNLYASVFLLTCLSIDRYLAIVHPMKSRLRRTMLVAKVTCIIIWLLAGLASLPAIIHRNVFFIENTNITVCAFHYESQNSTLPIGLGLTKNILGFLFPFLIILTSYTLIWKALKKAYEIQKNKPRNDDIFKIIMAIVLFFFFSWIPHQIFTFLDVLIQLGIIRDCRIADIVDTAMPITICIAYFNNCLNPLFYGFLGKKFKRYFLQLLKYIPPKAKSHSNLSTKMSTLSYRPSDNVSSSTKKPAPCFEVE
Chain of D(1A) dopamine receptor (Homo sapiens) (P21728 whole entry, looked up): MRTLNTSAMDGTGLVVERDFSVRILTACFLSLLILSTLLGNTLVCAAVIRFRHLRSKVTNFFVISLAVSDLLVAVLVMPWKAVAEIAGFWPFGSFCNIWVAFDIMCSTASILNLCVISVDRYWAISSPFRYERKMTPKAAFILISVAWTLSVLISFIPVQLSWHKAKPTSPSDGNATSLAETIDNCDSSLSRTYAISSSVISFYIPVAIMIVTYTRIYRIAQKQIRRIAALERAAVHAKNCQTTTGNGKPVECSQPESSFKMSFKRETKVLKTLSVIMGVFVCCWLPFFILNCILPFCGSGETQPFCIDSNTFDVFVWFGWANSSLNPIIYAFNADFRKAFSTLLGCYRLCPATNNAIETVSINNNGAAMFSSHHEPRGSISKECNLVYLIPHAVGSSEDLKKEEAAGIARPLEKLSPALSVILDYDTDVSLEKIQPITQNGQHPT
Chain of human Leukotriene B4 Receptor 1 (LTB4-BLT1), LTB4R (gene 1241) (Q15722 whole entry, looked up): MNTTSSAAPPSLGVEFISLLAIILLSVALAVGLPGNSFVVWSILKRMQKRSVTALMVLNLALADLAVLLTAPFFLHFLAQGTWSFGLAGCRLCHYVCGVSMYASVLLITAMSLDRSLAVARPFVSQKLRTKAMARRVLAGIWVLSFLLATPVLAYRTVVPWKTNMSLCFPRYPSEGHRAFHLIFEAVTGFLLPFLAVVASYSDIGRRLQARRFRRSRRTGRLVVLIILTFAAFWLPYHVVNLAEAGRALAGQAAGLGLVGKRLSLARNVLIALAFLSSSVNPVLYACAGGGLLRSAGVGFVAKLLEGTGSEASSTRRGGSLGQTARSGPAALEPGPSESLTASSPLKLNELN
Chain of Muscarinic acetylcholine receptor M3 (Homo sapiens) (P20309 whole entry, looked up): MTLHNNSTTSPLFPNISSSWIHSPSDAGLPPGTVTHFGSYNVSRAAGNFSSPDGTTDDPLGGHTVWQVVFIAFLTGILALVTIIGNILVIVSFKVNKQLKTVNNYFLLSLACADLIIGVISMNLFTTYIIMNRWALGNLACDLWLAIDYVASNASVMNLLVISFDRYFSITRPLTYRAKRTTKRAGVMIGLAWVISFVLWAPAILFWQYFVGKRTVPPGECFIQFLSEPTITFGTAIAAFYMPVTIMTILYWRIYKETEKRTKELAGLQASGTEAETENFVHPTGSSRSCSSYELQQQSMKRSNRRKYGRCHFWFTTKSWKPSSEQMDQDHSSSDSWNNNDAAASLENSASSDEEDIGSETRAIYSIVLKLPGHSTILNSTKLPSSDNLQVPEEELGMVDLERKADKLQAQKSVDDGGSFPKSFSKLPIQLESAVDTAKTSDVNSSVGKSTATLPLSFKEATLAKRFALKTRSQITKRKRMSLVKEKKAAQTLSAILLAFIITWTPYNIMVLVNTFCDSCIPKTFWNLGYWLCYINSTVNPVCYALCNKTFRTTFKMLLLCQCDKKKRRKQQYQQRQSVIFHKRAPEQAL
Chain of human Dopamine Receptor D2 (DRD2), DRD2 (gene 1813) (P14416 whole entry, looked up): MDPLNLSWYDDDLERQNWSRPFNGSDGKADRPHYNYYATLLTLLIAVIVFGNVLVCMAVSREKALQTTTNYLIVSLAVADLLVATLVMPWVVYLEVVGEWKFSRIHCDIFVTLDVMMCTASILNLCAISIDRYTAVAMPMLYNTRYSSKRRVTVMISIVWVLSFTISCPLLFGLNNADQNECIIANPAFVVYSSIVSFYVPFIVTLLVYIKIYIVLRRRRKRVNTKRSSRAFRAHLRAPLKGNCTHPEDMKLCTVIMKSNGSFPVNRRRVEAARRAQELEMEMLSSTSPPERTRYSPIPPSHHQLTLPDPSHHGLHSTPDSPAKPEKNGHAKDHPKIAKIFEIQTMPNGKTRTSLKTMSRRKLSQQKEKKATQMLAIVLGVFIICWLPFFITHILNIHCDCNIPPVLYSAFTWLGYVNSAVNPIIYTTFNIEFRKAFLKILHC
Chain of human Endothelin Receptor Type B (ETB), EDNRB (gene 1910) (P24530 whole entry, looked up): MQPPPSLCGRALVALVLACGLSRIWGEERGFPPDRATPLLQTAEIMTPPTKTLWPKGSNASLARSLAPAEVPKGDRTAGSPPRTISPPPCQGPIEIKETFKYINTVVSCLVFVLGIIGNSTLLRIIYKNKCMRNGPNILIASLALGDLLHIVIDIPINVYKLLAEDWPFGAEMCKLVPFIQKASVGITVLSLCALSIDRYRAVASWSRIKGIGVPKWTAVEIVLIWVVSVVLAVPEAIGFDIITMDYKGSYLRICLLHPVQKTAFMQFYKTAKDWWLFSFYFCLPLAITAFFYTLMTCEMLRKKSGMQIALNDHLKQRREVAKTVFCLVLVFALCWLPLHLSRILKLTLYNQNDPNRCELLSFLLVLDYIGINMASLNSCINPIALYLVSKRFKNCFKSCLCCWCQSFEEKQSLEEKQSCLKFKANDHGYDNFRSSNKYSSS
Chain of Muscarinic acetylcholine receptor M1 (Homo sapiens) (P11229 whole entry, looked up): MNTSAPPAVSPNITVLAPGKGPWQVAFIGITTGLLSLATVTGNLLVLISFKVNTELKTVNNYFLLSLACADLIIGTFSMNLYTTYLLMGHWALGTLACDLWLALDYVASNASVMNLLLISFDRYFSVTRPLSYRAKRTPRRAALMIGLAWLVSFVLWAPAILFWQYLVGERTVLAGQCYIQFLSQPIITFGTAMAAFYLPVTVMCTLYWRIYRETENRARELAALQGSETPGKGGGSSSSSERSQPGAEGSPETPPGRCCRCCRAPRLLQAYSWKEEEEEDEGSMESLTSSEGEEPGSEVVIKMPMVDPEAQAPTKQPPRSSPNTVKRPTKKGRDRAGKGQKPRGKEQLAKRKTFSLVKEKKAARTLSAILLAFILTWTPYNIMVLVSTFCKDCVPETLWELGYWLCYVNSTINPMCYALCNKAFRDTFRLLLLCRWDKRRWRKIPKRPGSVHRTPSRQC
Chain of human Dopamine Receptor D4.4 (DRD4.4), DRD4 (gene 1815) (P21917 whole entry, looked up): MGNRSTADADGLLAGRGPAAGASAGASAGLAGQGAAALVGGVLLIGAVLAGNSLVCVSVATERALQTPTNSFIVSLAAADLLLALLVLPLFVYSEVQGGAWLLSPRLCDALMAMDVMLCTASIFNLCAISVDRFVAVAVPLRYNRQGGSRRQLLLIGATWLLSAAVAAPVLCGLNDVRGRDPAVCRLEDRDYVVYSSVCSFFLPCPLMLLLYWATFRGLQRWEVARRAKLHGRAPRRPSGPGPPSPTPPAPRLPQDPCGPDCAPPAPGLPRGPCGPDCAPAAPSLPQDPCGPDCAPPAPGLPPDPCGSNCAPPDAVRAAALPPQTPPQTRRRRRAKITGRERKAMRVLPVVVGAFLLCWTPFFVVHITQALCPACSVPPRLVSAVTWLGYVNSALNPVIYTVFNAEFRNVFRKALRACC
Chain of human Endothelin Receptor Type A (ETA), EDNRA (gene 1909) (P25101 whole entry, looked up): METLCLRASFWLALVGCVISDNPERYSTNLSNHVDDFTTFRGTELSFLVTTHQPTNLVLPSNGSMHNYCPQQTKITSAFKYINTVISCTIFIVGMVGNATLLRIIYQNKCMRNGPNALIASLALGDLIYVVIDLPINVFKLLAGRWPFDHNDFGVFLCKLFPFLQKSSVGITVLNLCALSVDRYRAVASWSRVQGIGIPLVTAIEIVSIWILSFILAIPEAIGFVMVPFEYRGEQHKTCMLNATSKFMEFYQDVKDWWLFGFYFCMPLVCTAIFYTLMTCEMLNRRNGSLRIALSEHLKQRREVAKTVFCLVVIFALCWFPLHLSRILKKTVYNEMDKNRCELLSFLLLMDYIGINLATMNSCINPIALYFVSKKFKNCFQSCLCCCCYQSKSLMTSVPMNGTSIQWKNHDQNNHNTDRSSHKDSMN

`O=C(Nc1ccccc1)Nc1ccnc(Cl)c1` was tested, and the AC50 [1] was 14.5 µM (active).

In the case of `OC(c1ccc(Cl)cc1)(c1cncnc1)c1ccccc1Cl` (centres undefined), the outcome [2] is reported as “inactive”.

With `CNC(=S)S` the outcome [3] was “inactive”.

For `CCCC1COC(Cn2cncn2)(c2ccc(Cl)cc2Cl)O1` (centres undefined), the AC50 [4] was 4.96 µM (active).

For `CCNc1nc(Cl)nc(NC(C)C)n1`, the outcome [5] was “inactive” and the outcome [3] was “inactive”.

`CC1COC(Cn2cncn2)(c2ccc(Oc3ccc(Cl)cc3)cc2Cl)O1` (centres undefined) was tested, and the outcome [6] was “inactive”, the AC50 [1] was 6.97 µM (active) and the outcome [2] was “inactive”.

With `Cc1ccc(-c2c(Cl)nc(C#N)n2S(=O)(=O)N(C)C)cc1` the outcome [7] was “inactive” and the outcome [8] was “inactive”.

In the case of `COP(=S)(OC)Oc1nc(Cl)c(Cl)cc1Cl`, the outcome [3] is reported as “inactive” and the AC50 [1] is reported as 12.6 µM (active).

`C=CCC1=C(C)C(OC(=O)C2C(C=C(C)C)C2(C)C)CC1=O` (centres undefined) was tested, and the outcome [5] was “inactive”, the outcome [9] was “inactive” and the AC50 [1] was 41.6 µM (active) and 29.3 µM (active).

`C=CCC1=C(C)[C@@H](OC(=O)[C@@H]2[C@@H](C=C(C)C)C2(C)C)CC1=O` was tested, and the AC50 [1] was 25 µM (active).

In the case of `CO/C=C(/C(=O)OC)c1ccccc1Oc1cc(Oc2ccccc2C#N)ncn1`, the outcome [1] is reported as “inactive” and the AC50 [2] is reported as 14.6 µM (active).

With `CCCCNC(=O)OCC#CI` the AC50 [1] was 15.3 µM (active) and 9.21 µM (active).

In the case of `C#CCOS(=O)OC1CCCCC1Oc1ccc(C(C)(C)C)cc1` (centres undefined), the outcome [5] is reported as “inactive” and the AC50 [1] is reported as 25 µM (active).

For `CN(C)C(=S)SSC(=S)N(C)C`, the AC50 [1] was 4.51 µM (active).

For `CC(C)Oc1cc(-n2nc(C(C)(C)C)oc2=O)c(Cl)cc1Cl`, the outcome [3] was “inactive”.

With `COc1ccc(C(c2ccc(OC)cc2)C(Cl)(Cl)Cl)cc1` the outcome [8] was “inactive”, the outcome [1] was “inactive” and the outcome [10] was “inactive”. The outcome [2] was “inactive” and the outcome [4] was “inactive”.
